Abeta rescue – qHTS for compounds that reverse cellular toxicity of Amyloid beta (A-beta) peptide in yeast: Primary Screen. AID 1347071, 2019. Potency, µM (titrated, usually from 46.1 µM), hits mostly activators. yeast expressing A-beta42, growth rescue, OD600, 48 h; response scale: 0% DMSO, 100% iron-clioquinol control. 410,000 tested, 0.063% active; also: nearly all actives have a fitted effect of over 55% in size
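Yeast A-beta toxicity model in growth medium with pinned compounds, 48 h at 30 C; growth read as absorbance at 600 nm. Normalized to FeCl3/clioquinol equimolar mix (positive) and DMSO (negative).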
aSyn rescue – qHTS of alpha-syn Inhibitors. Yeast expressing alpha-synuclein, growth rescue, BacTiter-Glo, 24 h. Potency, µM (doses to about 46.1 µM), for inactives: at the highest dose growth rescue (activation), usual class: activators. 370,000 tested, 0.14% active; also: % of control where 0% means no effect; nearly all actives have a fitted effect of over 65% in size
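Rescue of yeast growth: cells expressing toxic alpha-synuclein, induced in galactose at OD600 0.02, incubated with compound 24 h at 30 C. ATP luminescence quantified growth; inhibitors of toxicity appear as activators.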
FUS yeast rescue – qHTS for Suppressors of FUS Proteinopathy: Primary screen using FUS-linked yeast assay; S. cerevisiae FUS-expressing, growth rescue, OD600, 24 h; Potency, µM (titrated, usually from 76.6 µM), most hits filed as activators; 390,000 tested, 0.24% active; AID 1347120, 2019;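 also: plate controls were DMSO vehicle for no effect and reference control for full effect; nearly all actives have a fitted effect of over 55% in size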
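Steps: raffinose overnight preculture; dilution to OD 0.005 in 2% galactose minimal medium; compound addition (concentration series); 24hr at 30C, 99% humidity; absorbance read at 600 nm.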
TDP-43 yeast inh – qHTS of TDP-43 Inhibitors. TDP-43 expressing yeast growth rescue, BacTiter-Glo, 24 h. Potency, µM (titrated, usually from 46.1 µM), for the others: at the top dose growth rescue (activation), hits mostly activators. 410,000 tested, 1.8% active. AID 652104, 2013; also: % of control where 0% means no effect; nearly all actives have a fitted effect of over 50% in size
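In this qHTS, compounds that restore growth of yeast expressing TDP-43 appear as activators. Cells (OD600=0.02, galactose medium, raffinose-pregrown) are incubated with compound 24 hr at 30 deg C and growth is quantified by BacTiter-Glo.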
* hit, by the source's call; i = inactive; u = inconclusive; x = not tested or not shown. In the library only some 2.1% were active in any assay of this set; here they are far more common. Calls follow the shape of the dose curve; as a rule, active = well fitted curve in the direction sought with a large enough effect; inconclusive = small, poorly fitted or top-dose-only effect, or another doubt; inactive = no such curve, though single readings can be large; an effect the other way counts as inactive or inconclusive. Potency is read from the fitted curve at half-maximal effect.

SMILES | Abeta rescue | aSyn rescue | FUS yeast rescue | TDP-43 yeast inh
COc1cc(NC(=O)c2cnn3c(C)cc(C)nc23)cc(OC)c1OC | x | x | i | x
Cn1cccc1C(=O)OCC(=O)Nc1cc(C(C)(C)C)nn1-c1ccccc1 | i | 7% | i | 35µM*
CNC(=S)NNC(=O)c1ccc(=O)n(Cc2ccc(Cl)cc2Cl)c1 | i | -5% | i | -14%
CC(NC(=O)CCCCCCN1C(=O)c2ccccc2C1=O)c1ccc2c(c1)CCCC2 (stereo not drawn) | i | -16% | x | 35µM*
COc1ccccc1NC(=O)c1cc2ccc3cccnc3c2[nH]1 | i | x | u | 14µM*
Cc1ccccc1NC(=O)c1nc(SCc2ccccc2F)ncc1Cl | x | 3% | x | x
O=C1C=C(c2ccc3c(c2)OCCO3)C[C@@H](c2ccc(F)cc2)C1 | u | 0% | i | 22µM*
O=C(NC(=S)NCCc1ccccc1)c1ccccc1F | i | -10% | i | 11µM*
Cc1cccc(NS(=O)(=O)c2ccc3c(c2)CCN3C(=O)C2CC2)c1C | i | x | i | u
COC(=O)[C@]12C[C@H](CC(=O)NCCc3ccccc3OC)C(=O)N(Cc3cccc4ccccc34)C1=C[C@H](C(C)(C)C)O[C@@H]2C | x | x | 14µM* | x
CCn1nc(C)c(CCN(C)C(=O)Nc2cc(Cl)c(OC)cc2OC)c1C | i | x | i | 16%
O=C(CSc1nnc(-c2ccccn2)n1-c1ccccc1)Nc1ccc(OCc2ccccc2)cc1 | x | x | i | x
COc1ccc(COc2cccc(C=O)c2)cc1 | i | -24% | i | u
CCOC(=O)c1cc(-c2ccccc2)n(CCC(=O)Nc2nc3c(C)cccc3s2)c1C | i | x | i | 22%
Cc1cn2c(=O)cc(COc3ccccc3NC(=O)c3ccc(Cl)cc3)nc2s1 | i | x | i | 11%
CCC(=O)N1CCc2cc(S(=O)(=O)NC(C(=O)Nc3cc(OC)cc(OC)c3)C(C)C)ccc21 (stereo not drawn) | i | x | i | -1%
COc1ccc(NC(=O)C2=C(C)C(=O)OC23CCN(C(C)C)CC3)cc1Cl | i | x | i | -9%
COc1ccc(Oc2cnn(-c3ccccc3)c(=O)c2Br)cc1 | i | 1% | i | 13µM*
COc1ccc(-c2nc3c4ccccc4ccn3c2Cc2cccc(Cl)c2)cc1OC | i | 17% | i | 14µM*
O=C(C(=O)N1CCC(c2ccccc2)CC1)c1ccc(F)c(F)c1 | i | 9% | i | 22µM*
Cc1ccc(NC(=O)Cn2c(=O)n(Cc3ccccc3)c(=O)c3c(C)c(C)sc32)c(C)c1 | i | x | i | 0%
Cc1nc2ccc(NS(=O)(=O)c3ccc(F)c(F)c3F)cc2s1 | i | u | i | 20µM*
COc1ccc(-c2cc(C(=O)N(C)Cc3ccc(F)cc3)c3ccccc3n2)cc1OC | i | -5% | i | 22µM*
Fc1ccccc1C1CC(c2ccco2)=Nc2ccccc2S1 (stereo not drawn) | i | 22% | i | 22µM*
CCCC[C@H]1C2CC(OC(=O)Nc3cccc(F)c3)C(C2)[C@H]2CCCCN21 (stereo partly drawn) | x | x | i | x
SMILES | Abeta rescue | aSyn rescue | FUS yeast rescue | TDP-43 yeast inh
CCC(=O)Nc1cccc(-c2cn3ccsc3n2)c1 | i | 2% | i | 12%
CC(=O)Oc1ccc2c(=O)oc(-c3ccccc3C)nc2c1 | i | -1% | i | 14µM*
CCCCCCCCNS(=O)(=O)CC1NCc2ccc(C)cc21 (stereo not drawn) | x | x | i | x
CCCCN(CCCC)S(=O)(=O)c1ccc(NC(=O)c2cccs2)cc1 | i | -3% | 2µM* | -29%
Cc1ccc(C(=O)O/N=C(\c2ccccc2)c2cccnc2)cc1 | i | -6% | i | 18µM*
COc1ccc(CCn2c(=S)[nH]c(=O)c3cccnc32)cc1OC | x | -8% | x | x
